The values that follow come from PMC10726135, “HNF4α isoforms regulate the circadian balance between carbohydrate and lipid metabolism in the liver”.

The full ranking holds about 18,000 sequences; the median of “log2 normalized intensity” is about 0.39, and the highest 2% start at about 6.6. Only a selection was taken, and the highest values are over-represented in it overall.

The target in the assay is T1, HNF4alpha2 (COS-7 nuclear extract) (Homo sapiens, UniProt P41235 1-474).
T1 sequence: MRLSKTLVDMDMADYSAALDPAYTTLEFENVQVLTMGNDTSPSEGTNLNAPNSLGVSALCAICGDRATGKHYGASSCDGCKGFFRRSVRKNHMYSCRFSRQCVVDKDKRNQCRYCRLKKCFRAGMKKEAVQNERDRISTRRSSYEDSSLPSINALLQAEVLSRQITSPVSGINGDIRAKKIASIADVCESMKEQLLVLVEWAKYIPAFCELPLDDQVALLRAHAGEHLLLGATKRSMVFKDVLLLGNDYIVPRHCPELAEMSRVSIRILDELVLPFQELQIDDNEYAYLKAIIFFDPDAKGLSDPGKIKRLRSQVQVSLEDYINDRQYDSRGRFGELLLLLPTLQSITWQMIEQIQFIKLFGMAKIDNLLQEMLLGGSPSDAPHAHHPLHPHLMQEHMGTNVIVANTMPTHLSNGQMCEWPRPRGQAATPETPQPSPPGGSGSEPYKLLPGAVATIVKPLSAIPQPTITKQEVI
Kind of assay: protein-binding microarray; COS-7 nuclear extract on double-stranded Agilent 4x180k PBM; binding buffer, salt, pH and temperature not given in the material; high values mean tight binding. To be noted: chain copies: 2; label: 3' end of strand 1 on the slide; dsDNA, one strand shown. The method in brief:
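Binding signal is the background-corrected, normalized gProcessedSignal calculated by Agilent software. It was measured by applying nuclear extracts of COS-7 cells transiently transfected with a human HNF4α isoform expression vector to a custom Agilent SurePrint G3 4x180k array of ~44,000 double-stranded ~60-nt test sequences in quadruplicate, then imaging bound HNF4α on an Agilent G2565CA scanner at 2-µm resolution.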
As for “GCTTATGCATGGGAGATCTTCAGTAAGAGGGCCTAGGGAGATTAGAGTATCGGTCGA”, the binding signal turned out to be -0.283 log2 normalized intensity. With “TTTCCCCGTCCCAAGCTGAGGTCTGGTGTCGCCTAGGGAGATTAGAGTATCGGTCGA”, the binding signal came to 2.59 log2 normalized intensity. In the case of “CAGTTTGAAATTAGGCAATATGAGTAGAGCGCCTAGGGAGATTAGAGTATCGGTCGA” it was -0.693 log2 normalized intensity; in that of “AATCATGGGCCCACAGATGATCAAAGGTCAGCCTAGGGAGATTAGAGTATCGGTCGA”, 7.06 log2 normalized intensity. In the case of “TGACCTTTGCTCCAGTTCCCAATAATTTCCGCCTAGGGAGATTAGAGTATCGGTCGA” it was 4.46 log2 normalized intensity; in that of “CCACCCACACTGCAGCAAAACTTTAGGACTGCCTAGGGAGATTAGAGTATCGGTCGA”, 0.141 log2 normalized intensity; in that of “TGGTACTATGACCTTTCACCTTTTAGCTTGGCCTAGGGAGATTAGAGTATCGGTCGA”, 5.81 log2 normalized intensity. As to “GGAGACCACTGGTGTAAGCTCTGGAGTCCAGCCTAGGGAGATTAGAGTATCGGTCGA”, the binding signal is 0.767 log2 normalized intensity. In the case of “CCCCCACACCATTAGAGAACATGTACTTTGGCCTAGGGAGATTAGAGTATCGGTCGA” it was 3.32 log2 normalized intensity; in that of “ACCTTTGTCCTCATTGAGCCCTCCCCTTGTGCCTAGGGAGATTAGAGTATCGGTCGA”, 4.33 log2 normalized intensity; in that of “CATACTTCTTCCTGTTTGACCTTCGAACCCGCCTAGGGAGATTAGAGTATCGGTCGA”, 9.59 log2 normalized intensity.

Take “ATTTGACCCTTGGCCAGGTGCAGTGGCTCAGCCTAGGGAGATTAGAGTATCGGTCGA”: the binding signal was 2.99 log2 normalized intensity. As to “ATGGCCAGCCTTTGGACTTTGAACTGCAACGCCTAGGGAGATTAGAGTATCGGTCGA”, the binding signal turned out to be 9.66 log2 normalized intensity.

For the sequence “CCACTTTGAATCAGGAGAGCATCTGAGTGTGCCTAGGGAGATTAGAGTATCGGTCGA”, the binding signal worked out at 1.15 log2 normalized intensity. Turning to “GGAGAGCTAGTAAGGAGCTGAGTCATAGTGGCCTAGGGAGATTAGAGTATCGGTCGA”, the binding signal turned out to be -0.825 log2 normalized intensity. Under “TAAACTTTTGATTGCTTAGGCTCTTGTTATGCCTAGGGAGATTAGAGTATCGGTCGA” stands -0.703 log2 normalized intensity; under “TTGCATAGGCATTGTCTTGAAAGATAAAGTGCCTAGGGAGATTAGAGTATCGGTCGA”, 0.627 log2 normalized intensity; under “GACATCTGGAAATGTTTGTAGGGACTTTGAGCCTAGGGAGATTAGAGTATCGGTCGA”, 4.28 log2 normalized intensity. Under “TTGCACTGCTCAGGGTGGGGTCTCGCTGCTGCCTAGGGAGATTAGAGTATCGGTCGA” stands -0.755 log2 normalized intensity; under “TCAGATAGCTTTAGCCGGACTTTGTCCTTTGCCTAGGGAGATTAGAGTATCGGTCGA”, 7.78 log2 normalized intensity; under “TTTGCCAAAGCATAGCAAGAGTGACCTTTGGCCTAGGGAGATTAGAGTATCGGTCGA”, 6.6 log2 normalized intensity. Under “CACCTTCTTCCTAGGCAATCCCATGACCTTGCCTAGGGAGATTAGAGTATCGGTCGA” stands 3.25 log2 normalized intensity. Regarding “GGGCAGGGTCAGAACCTGCCCATGACCTTTGCCTAGGGAGATTAGAGTATCGGTCGA”, the binding signal turned out to be 5.92 log2 normalized intensity. Take “AATGATTGCATAATCTGGCTCCAAAGTCTAGCCTAGGGAGATTAGAGTATCGGTCGA”: the binding signal turned out to be 2.2 log2 normalized intensity. In the case of “CCAAAGTCCTTCCCAAGTCCTGCATGTGTTGCCTAGGGAGATTAGAGTATCGGTCGA”, the binding signal was found to be 1.84 log2 normalized intensity.

In the case of “TCAGTTTGGCTCTTATGTCCCTCCTGACCTGCCTAGGGAGATTAGAGTATCGGTCGA”, the binding signal amounted to 3.25 log2 normalized intensity. In the case of “GTCCCAGTAGATAACTTCAAGGAGCTCGGCGCCTAGGGAGATTAGAGTATCGGTCGA”, the binding signal amounted to -0.627 log2 normalized intensity. Regarding “ACATTTTTATCCTTTTTTGAAGGTTAAAGTGCCTAGGGAGATTAGAGTATCGGTCGA”, the binding signal is 2.66 log2 normalized intensity. As to “TGGGCCCCACAGTGCATCTGATAAGGTTGTGCCTAGGGAGATTAGAGTATCGGTCGA”, the binding signal came out at 0.921 log2 normalized intensity.

“AATGATGATGACTTTTGACCCCAGGGGAAAGCCTAGGGAGATTAGAGTATCGGTCGA”: the binding signal turned out to be 5.51 log2 normalized intensity. Under “CATGTTGAGTGGAATATGAGGTCAGGGTTCGCCTAGGGAGATTAGAGTATCGGTCGA” stands 2.71 log2 normalized intensity; under “TTCCACCTGGAATGCACTTGTTCCGGATAGGCCTAGGGAGATTAGAGTATCGGTCGA”, 1.11 log2 normalized intensity. For “CTGATCAAAGGTCATTGGTATTGATAGCGCGCCTAGGGAGATTAGAGTATCGGTCGA”, the binding signal is 4.8 log2 normalized intensity. As for “CCATCAGTGGACTTTGACCTTGTTTTCAATGCCTAGGGAGATTAGAGTATCGGTCGA”, the binding signal stood at 9.03 log2 normalized intensity.

On to “GGGAAGCAGTGAGGGTGGGTTCAAAGGTCAGCCTAGGGAGATTAGAGTATCGGTCGA”, for which the binding signal is 8.24 log2 normalized intensity. In the case of “ACAGAAGAAGGAAAAGGCCTGACCTTTGCCGCCTAGGGAGATTAGAGTATCGGTCGA” it was 4.61 log2 normalized intensity; in that of “GGTGAACTTTGAGACTATCCTTGGACCGCAGCCTAGGGAGATTAGAGTATCGGTCGA”, 2.51 log2 normalized intensity.

For “ACCACTTTGAAATAGTGACCTCTGCTGGCCGCCTAGGGAGATTAGAGTATCGGTCGA”, the binding signal was determined as 2.65 log2 normalized intensity. In the case of “CTGCCTTAGTCCCAGTATGGTCTCAGTAATGCCTAGGGAGATTAGAGTATCGGTCGA” it was -0.127 log2 normalized intensity; in that of “CGAGCATGGCCGCTCCGCGAGGTGAGCCATGCCTAGGGAGATTAGAGTATCGGTCGA”, 0.717 log2 normalized intensity; in that of “TTGCTTAAGCATAGCAAAAGTGACCTTTGCGCCTAGGGAGATTAGAGTATCGGTCGA”, 8.56 log2 normalized intensity. In the case of “TGCCCCTTCACATATTTTGAAAGAAAGAGAGCCTAGGGAGATTAGAGTATCGGTCGA” it was 1.68 log2 normalized intensity; in that of “AATTCCAGTTTGGACTTTGATCCTGATGACGCCTAGGGAGATTAGAGTATCGGTCGA”, 9.15 log2 normalized intensity.
